Data: PubChem BioAssay (NCATS)
Where “and” joins values, the source holds several entries; their conditions need not be identical. Equal values may be shown once. Results filed as inconclusive are left out. Calls of active or inactive are those of the source. Unless noted, calls follow the shape of the dose curve; as a rule, active = well fitted cell-killing curve with a large enough effect; inconclusive = small, poorly fitted or top-dose-only effect; inactive = flat fitted curve, though single readings scatter.

How the values were obtained:
[1] = qHTS Assay for Lipid Storage Modulators (AID 1519; calls by dose curve; as to activity change, negative = inhibition: % is scaled to controls: 0 for no effect and ±100 for the full control effect); settings: Drosophila S3 cells, BODIPY lipid droplet/cell ratio, laser cytometry, cells loaded with oleic acid
Procedure, shortened: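 Cells seeded at 5,000 per well were treated with compounds over a concentration series and loaded with oleic acid (400 uM, as added). Lipid droplet fluorescence (488 nm excitation, 500-530 nm channel) was read by laser-scanning cytometry and normalized to 20 uM Triacsin C.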

[2] = Cell Viability - LYMP2-019 (AID 973); settings: LYMP2-019 lymphoblastoid cell line viability; series mostly up to 92.2 µM;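 also: 0% = DMSO alone and full effect = 92 µM tetraoctylammonium bromide; nearly all actives have a fitted effect of over 55% in size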
Procedure, shortened: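 Human lymphoblastoid cells were seeded at 2500 cells/well, preincubated 5 hr at 37 C, then exposed to compounds for 24 hr at 37 C in complete medium. Intracellular ATP was measured by CellTiter-Glo luminescence; AC50 from Hill fits.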

[3] = Cell Viability - LYMP2-021 (AID 974); settings: LYMP2-021 lymphoblastoid cells viability; series mostly up to 92.2 µM;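 also: compound exposure lasts 24 hours at 37 °C; % is scaled to controls: 0 for no effect and ±100 for the full control effect; nearly all actives have a fitted effect of over 55% in size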
Procedure, shortened: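 Human lymphoblastoid cells (2500/well) were preincubated 5 hr at 37 C, then exposed to compounds for 24 hr at 37 C in complete medium. Intracellular ATP was read by CellTiter-Glo luminescence; AC50 came from Hill-equation fits of concentration-response data.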

[4] = Cell Viability - LYMP2-023 (AID 975); settings: LYMP2-023 lymphoblastoid cell viability; series mostly up to 92.2 µM;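 also: cellular ATP measured by luciferase luminescence as viability proxy; plate controls were DMSO only for no effect and 92 µM tetraoctylammonium bromide control for full effect; nearly all actives have a fitted effect of over 55% in size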
Procedure, shortened: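 Human lymphoblastoid cells (2500/well) were preincubated 5 hr at 37 C, then exposed to compounds for 24 hr at 37 C in complete medium. Cellular ATP was read by CellTiter-Glo luminescence, and AC50 came from Hill-equation fits.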

[5] = Cell Viability - LYMP2-025 (AID 976); settings: LYMP2-025 lymphoblastoid cell viability; series mostly up to 92.2 µM;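 also: plate controls were DMSO only for no effect and tetraoctylammonium bromide control for full effect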
Procedure, shortened: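 Human lymphoblastoid LYMP2-025 cells (2500/well) were pre-incubated 5 hr at 37 C, then treated with compounds for 24 hr at 37 C in complete medium. Viability was read as intracellular ATP by CellTiter-Glo luminescence; AC50 from Hill fits.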

[6] = Cell Viability - LYMP2-002 (AID 977); settings: LYMP2-002 lymphoblastoid cell viability, qHTS; series mostly up to 92.2 µM;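 also: plate controls were DMSO only for no effect and 92 µM tetraoctylammonium bromide for full effect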
Procedure, shortened: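 Luminescent ATP readout (CellTiter-Glo, 30 min room temperature) after 24 h compound exposure at 37 C of a human lymphoblastoid line, 2500 cells/well. AC50 values derived by standard Hill fitting of qHTS concentration-response data.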

[7] = Cell Viability - LYMP2-006 (AID 978); settings: LYMP2-006 lymphoblastoid cell viability, qHTS; series mostly up to 92.2 µM; also: % is scaled to controls: 0 for no effect and ±100 for the full control effect; nearly all actives have a fitted effect of over 60% in size
Procedure, shortened: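 Concentration-dependent loss of intracellular ATP in a human lymphoblastoid line after 24 hr treatment at 37 C was measured by CellTiter-Glo luminescence, with AC50 values obtained from standard Hill-equation modelling.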

[8] = Cell Viability - LYMP2-007 (AID 979); settings: LYMP2-007 lymphoblastoid cell viability; series mostly up to 92.2 µM;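 also: cells exposed to compound for 24 h before reading; 0% = DMSO only and the negative end = 92 µM tetraoctylammonium bromide; nearly all actives have a fitted effect of over 60% in size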
Procedure, shortened: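 Human lymphoblastoid cells (2500/well) were plated in complete medium, incubated 5 hr at 37 C, then exposed to compounds for 24 hr at 37 C. Intracellular ATP was read by CellTiter-Glo luminescence after 30 min at room temperature; AC50 from Hill fits.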

[9] = Cell Viability - LYMP2-008 (AID 980); settings: LYMP2-008 lymphoblastoid cell viability, qHTS; series mostly up to 92.2 µM; also: % is scaled to controls: 0 for no effect and ±100 for the full control effect; nearly all actives have a fitted effect of over 60% in size
Procedure, shortened: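 Human lymphoblastoid cells (2500/well) were plated, held 5 hr at 37 C, then exposed to compounds for 24 hr at 37 C in complete medium. Intracellular ATP was read by CellTiter-Glo luminescence; AC50 from Hill-fitted concentration-response.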

[10] = Cell Viability - LYMP2-010 (AID 981); settings: LYMP2-010 lymphoblastoid cell viability, qHTS; series mostly up to 92.2 µM; also: % is scaled to controls: 0 for no effect and ±100 for the full control effect; nearly all actives have a fitted effect of over 55% in size
Procedure, shortened: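 Human lymphoblastoid LYMP2-010 cells (2500/well) were preincubated 5 hr at 37 C, then exposed to compounds for 24 hr at 37 C in complete medium. Intracellular ATP was measured by CellTiter-Glo luminescence after 30 min at room temperature; AC50 from Hill-fitted concentration-response.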

[11] = Cell Viability - LYMP2-012 (AID 982); settings: LYMP2-012 lymphoblastoid cell viability qHTS; series mostly up to 92.2 µM
[12] = Cell Viability - LYMP2-014 (AID 983); settings: LYMP2-014 lymphoblastoid cells, viability qHTS; series mostly up to 92.2 µM;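 also: plate controls were DMSO only for no effect and 92 µM tetraoctylammonium bromide for full effect; nearly all actives have a fitted effect of over 50% in size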
Procedure, shortened: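 Human lymphoblastoid cells (2500/well) were pre-incubated 5 hr at 37 C, then exposed to compounds in complete medium for 24 hr at 37 C. Intracellular ATP was read by CellTiter-Glo luminescence after 30 min at room temperature; AC50 from Hill fits.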

[13] = Cell Viability - LYMP2-016 (AID 984); settings: LYMP2-016 lymphoblastoid cell viability, qHTS; series mostly up to 92.2 µM
Procedure, shortened: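 Acute toxicity in a Coriell human lymphoblastoid line is scored as loss of intracellular ATP over 24 h of treatment in complete medium. CellTiter-Glo signal is fitted across concentrations with the Hill equation to give AC50.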

[14] = Cell Viability - LYMP2-018 (AID 985); settings: LYMP2-018 lymphoblastoid cells, viability (qHTS); series mostly up to 92.2 µM;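 also: compound exposure lasted 24 hr at 37 °C; plate controls were DMSO only for no effect and tetraoctylammonium bromide at 92 µM for full effect; nearly all actives have a fitted effect of over 50% in size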
Procedure, shortened: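 Human lymphoblastoid cells (2500/well) were pre-incubated 5 hr at 37 C, then exposed to compounds for 24 hr at 37 C in complete medium. Viability was read as intracellular ATP by CellTiter-Glo luminescence; AC50 values came from Hill-equation fits.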

[15] = Cell Viability - LYMP2-020 (AID 986); settings: series mostly up to 92.2 µM
Procedure, shortened: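 Human lymphoblastoid cells, 2500/well, were pre-incubated 5 hr at 37 C, then exposed to compounds for 24 hr at 37 C in complete medium. Intracellular ATP was read by CellTiter-Glo luminescence, and AC50 was derived by Hill fitting of concentration-response data.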

[16] = Cell Viability - LYMP2-022 (AID 987); settings: LYMP2-022 lymphoblastoid cell viability; series mostly up to 92.2 µM
Procedure, shortened: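 Human lymphoblastoid cells, 2500/well, preincubated 5 hr at 37 C, then exposed to compounds over a concentration range for 24 hr at 37 C in complete medium. Viability read as intracellular ATP by CellTiter-Glo luminescence after 30 min at room temperature; AC50 from Hill fits.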

[17] = Cell Viability - LYMP2-024 (AID 988); settings: LYMP2-024 lymphoblastoid cell viability; series mostly up to 92.2 µM;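 also: plate controls were DMSO only for no effect and 92 µM tetraoctylammonium bromide for full effect; nearly all actives have a fitted effect of over 60% in size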
Procedure, shortened: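 Human lymphoblastoid cells (2500/well) in complete medium were preincubated 5 hr at 37 C, then exposed to compounds for 24 hr at 37 C. Intracellular ATP was read by CellTiter-Glo luminescence; AC50 from Hill-equation fits of concentration-response data.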

[18] = Cell Viability - LYMP2-026 (AID 989); settings: LYMP2-026 lymphoblastoid cell viability, qHTS; series mostly up to 92.2 µM; also: % is scaled to controls: 0 for no effect and ±100 for the full control effect; nearly all actives have a fitted effect of over 50% in size
Procedure, shortened: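 Human lymphoblastoid cells (2500/well) in complete medium were preincubated 5 hr at 37 C, then exposed to compounds for 24 hr at 37 C. Cellular ATP was read by CellTiter-Glo luminescence; AC50 from Hill-equation fits of concentration-response data.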

[19] = measured here: cell count channel max response
[20] = measured here: lipid channel max response

Cc1ccsc1/C=C/C1=NCCCN1C
activity change, negative = inhibition ([1]; at 57.5 µM (top of the series)): 7.06% (inactive) | max response [1, 19]: 12.1% | max response [1, 20]: 23.6%

COc1ccccc1OCC(O)CO (stereo not drawn)
activity change, negative = inhibition ([1]; at 57.5 µM (top of the series)): 8.3% (inactive) | max response [1, 19]: -0.08% | max response [1, 20]: 10.1%

CCOC(=O)[C@H](CCc1ccccc1)N[C@@H](C)C(=O)N1CCC[C@H]1C(=O)O
activity change, negative = inhibition ([1]; at 25.7 µM (top of the series)): 0.997% (inactive) | max response [1, 19]: -1.26% | max response [1, 20]: 0.539%

CCN(CC)CCc1nc(-c2ccccc2)no1
activity change, negative = inhibition ([1]; at 25.7 µM (top of the series)): -4.73% (inactive) | max response [1, 19]: -16% | max response [1, 20]: -19.5%

CNCc1ccccc1
activity change, negative = inhibition ([1]; at 57.5 µM (top of the series)): 4.39% (inactive) | max response [1, 19]: 16% | max response [1, 20]: 24.6%

CC(=O)NCc1c(I)c(NC(C)=O)c(I)c(C(=O)O)c1I
activity change, negative = inhibition ([1]; at 57.5 µM (top of the series)): 14.5% (inactive) | max response [1, 19]: 17.6% | max response [1, 20]: 37%

O=C(O)c1cc(=O)c2ccccc2o1
activity change, negative = inhibition ([1]; at 57.5 µM (top of the series)): 0.609% (inactive) | max response [1, 19]: 15.2% | max response [1, 20]: 23.7%

CCCCOC(=O)c1ccc(N)cc1
outcome [2]: inactive | outcome [3]: inactive | outcome [4]: inactive | outcome [5]: inactive | outcome [6]: inactive | outcome [7]: inactive | outcome [8]: inactive | outcome [9]: inactive | outcome [10]: inactive | outcome [11]: inactive | outcome [12]: inactive | outcome [13]: inactive | outcome [14]: inactive | outcome [15]: inactive | outcome [16]: inactive | outcome [17]: inactive | outcome [18]: inactive | activity change, negative = inhibition ([1]; at 25.7 µM (top of the series)): 0.621% (inactive) | max response [1, 19]: -14.7% | max response [1, 20]: -12.8%

Cc1cc(C)nc(NS(=O)(=O)c2ccc(N)cc2)n1
outcome [2]: inactive | outcome [3]: inactive | outcome [4]: inactive | outcome [5]: inactive | outcome [6]: inactive | outcome [7]: inactive | outcome [8]: inactive | outcome [9]: inactive | outcome [10]: inactive | outcome [11]: inactive | outcome [12]: inactive | outcome [13]: inactive | outcome [14]: inactive | outcome [15]: inactive | outcome [16]: inactive | outcome [17]: inactive | outcome [18]: inactive | activity change, negative = inhibition ([1]; at 25.7 µM (top of the series)): 1% (inactive) | activity change, negative = inhibition ([1]; at 57.5 µM (top of the series)): 8.29% (inactive) | max response [1, 19]: -2.08% and -9.55% | max response [1, 20]: -2.98% and 1.72%

FC(F)(F)C(Cl)Br (stereo not drawn)
outcome [2]: inactive | outcome [3]: inactive | outcome [4]: inactive | outcome [5]: inactive | outcome [6]: inactive | outcome [7]: inactive | outcome [8]: inactive | outcome [9]: inactive | outcome [10]: inactive | outcome [11]: inactive | outcome [12]: inactive | outcome [13]: inactive | outcome [14]: inactive | outcome [15]: inactive | outcome [16]: inactive | outcome [17]: inactive | outcome [18]: inactive

CCCCC1(COC(=O)CCC(=O)O)C(=O)N(c2ccccc2)N(c2ccccc2)C1=O
activity change, negative = inhibition ([1]; at 25.7 µM (top of the series)): -3.4% (inactive) | activity change, negative = inhibition ([1]; at 57.5 µM (top of the series)): 5.77% (inactive) | max response [1, 19]: -9.42% and 23.5% | max response [1, 20]: -12.6% and 36.6%
